Vaccinia mCherry: inhibitors of vaccinia virus infection (mCherry reporter signal) | hit rate 0.63% among 310,000 | Potency, µM (titrated, usually from 36.5 µM), for inactives: at the highest dose activity change, negative = inhibition, hits mostly inhibitors | Vaccinia virus mCherry reporter infection, fluorescence | AID 720579; calls by dose curve; tested in A549 cells; also: potency is read from the fitted curve at half-maximal effect; % is scaled to controls: 0 for no effect and ±100 for the full control effect; nearly all actives have a fitted effect of over 35% in size
Vaccinia Venus: vaccinia inhibition (Venus reporter); Vaccinia virus Venus reporter expression, fluorescence; Potency, µM (series often up to 36.5 µM), inactives show at the highest dose activity change, negative = inhibition, most hits filed as inhibitors; hit rate 0.46% among 330,000; AID 720580; calls by dose curve; tested in A549 cells; also: potency is read from the fitted curve at half-maximal effect; % is scaled to controls: 0 for no effect and ±100 for the full control effect; nearly all actives have a fitted effect of over 30% in size
MARV entry inh: blocks Marburg virus binding to or entry into cells. Marburg virus pseudotyped entry inhibition, cell reporter. hit rate 1.8% among 300,000. Potency, µM (titrated, usually from 37.8 µM), for inactives: at the highest dose activity change, negative = inhibition, hits mostly inhibitors; calls by dose curve; tested in HEK293 cells; also: potency is read from the fitted curve at half-maximal effect; % is scaled to controls: 0 for no effect and ±100 for the full control effect
Shiga inhibitor: blocks Shiga toxin action in Vero cells; hit rate 9.2% among 290,000; inhibition, % at 38.7 µM; Vero cells, Shiga toxin protein synthesis inhibition reporter; in the data active = inhibition mostly above about 28%, no sharp cut-off; inactive = mostly below about 43%; also: 0% is about no effect
Lassa entry inh: inhibitors of Lassa virus binding or cell entry; Lassa virus pseudotype entry inhibition, cell reporter; Potency, µM (titrated, usually from 37.9 µM), for the others: at the highest dose activity change, negative = inhibition, hits mostly inhibitors; hit rate 1.2% among 300,000; AID 540256; calls by dose curve; tested in HEK293 cells; also: potency is read from the fitted curve at half-maximal effect; % is scaled to controls: 0 for no effect and ±100 for the full control effect; nearly all actives have a fitted effect of over 50% in size
Cycloheximide cs: counter-screen hit for Shiga toxin inhibitors, cycloheximide. cell reporter, cycloheximide protein synthesis inhibition counterscreen. max response, %. hit rate 12% among 300,000. AID 2314; in the data active = max response mostly above about 13%, no sharp cut-off; inactive = mostly below about 14%; also: read at 38.3 µM for the half of the compounds with a filed dose; 0% is about no effect
An asterisk follows results filed as active; i = inactive; u = inconclusive; x = no result shown; [ ] = another dose, or the depositor's remark. Many of the other results were omitted from the sample, so hits are more common in it than they were.

SMILES | Vaccinia mCherry | Vaccinia Venus | MARV entry inh | Shiga inhibitor | Lassa entry inh | Cycloheximide cs
C#CCNC(=O)C(C)c1ncc(C(F)(F)F)cc1Cl (stereo unspecified) | -4.0% | -9.4% | 16.4%[46.1 µM] | -6.5 | 2.4% | 3.4
CCc1ccc(NC(=O)CN2C(=O)C(c3ccc(C)cc3)=NC23CCCCC3)cc1 | -13.7% | -8.8% | u | x | -22.2%[46.1 µM] | x
O=S(=O)(Nc1ccc2c(c1)OCO2)c1cccs1 | x | x | 12.8% | 11.3 | 18.2% | 2.4
C[C@@H]1O[C@@H](O[C@H]2C[C@@H](O)[C@]3(CO)[C@H]4[C@H](O)C[C@]5(C)[C@@H](C6COC(=O)C6)CC[C@]5(O)[C@@H]4CC[C@]3(O)C2)[C@H](O)[C@H](O)[C@H]1O (stereo partly specified) | 1.12µM* | 1.12µM* | u | -23.7 | 1.64µM* | -8.6
Cc1ccccc1C(=O)NC1CCCCCCC1 | x | x | x | 38.6* | x | 34.3*
c1cnc(SCCOc2ccc3c(c2)CCC3)nc1 | x | x | u | 75.3* | u | 35.9*
O=C(NCCc1ccccc1)c1nc(-c2cccs2)no1 | i | -1.7% | 22.9%[46.1 µM] | 90.3* | 1.4% | 44.6*
COC(=O)c1ccc(CC(C(=O)c2ccccc2)N(C)C)cc1 (stereo unspecified) | x | x | x | 107.2* | x | 47.9*
O=C1C(=Cc2ccco2)C(=O)c2ccccc21 | -14.8% | 1.6% | u | 14.0 | 2.5% | 37.4*
N#Cc1cnn(-c2ccccc2)c1N | -12.9% | -21.8% | 11.5% | -8.5 | u | -5.6
CCOC(=O)[C@@H]1[C@H]2COc3cc(OC)ccc3[C@@H]2N2C(=O)N(c3ccc(F)cc3)C(=O)[C@]12C | i | -13.8% | x | -7.2 | x | -1.6
CN1CCN(c2nc(-c3ccccc3)nc(-c3ccc(F)cc3)c2C#N)CC1 | -4.4% | -2.0% | 11.2µM* | -2.9 | -13.1%[46.1 µM] | -2.8
Cc1nc([N+](=O)[O-])c(Br)n1CC(=O)c1ccc2ccccc2c1 | 1.12µM* | 1.58µM* | 17.8µM* | -20.8 | u | 2.0
COc1cc(OC)c(C(=O)Nc2ccc3ccccc3c2)cc1OC | -16.3% | -11.1% | -4.1% | 107.4* | -2.3% | 43.2*
COc1ccc(Nc2nc(-c3sc(N)nc3C)cs2)cc1 | x | x | 21.4% | 56.1* | 1.2% | 25.3*
O=c1c(-c2ccccc2)n[nH]c2ccccc12 | x | -2.8% | -24.7%[46.1 µM] | 72.1* | -28.2% | 73.6*
CC(=O)Nc1cccc(-c2ccnc3c2CC(C)(C(=O)Nc2cccnc2)O3)c1 (stereo unspecified) | -13.0% | -6.9% | x | x | x | x
CCc1ccc(S(=O)(=O)/N=C2\C=C(Nc3cccc(C(=O)O)c3)C(=O)c3ccccc32)cc1 | u | -15.6% | 2.9%[46.1 µM] | 15.6 | u | 1.8
COc1ccc(CNC(=O)Nc2cccc(C)c2)cc1 | -16.4% | -14.3% | -10.0% | 78.4 | -13.9% | 21.9*
Cc1ccc(C2CCN(C(=O)Nc3ccccc3)C2)cc1 (stereo unspecified) | -6.1% | -24.2% | 12.4% | 149.7* | -18.4% | 39.1*
O=C(CCC1CCCCC1)Nc1ccccc1O | x | x | 6.1% | 106.7* | u | 38.6*
O=C(CNS(=O)(=O)c1cccs1)Nc1ccc2c(c1)OCCO2 | x | x | 22.2% | 90.2* | 16.4% | 43.4*
Clc1ncccc1-c1nnn(-c2ccccc2)n1 | i | -1.1% | x | 56.3* | x | 50.0*
Cc1ccc(CNC(=O)c2ccc(Cn3c(SCc4ccc(F)cc4)nc4cccnc43)cc2)o1 | -5.8% | -13.7% | u | x | x | x
O=C(CSc1cccc[n+]1[O-])Nc1cccc(Oc2ccccc2)c1 | -0.4% | -8.1% | -2.1% | 28.0 | u | 21.0*
SMILES | Vaccinia mCherry | Vaccinia Venus | MARV entry inh | Shiga inhibitor | Lassa entry inh | Cycloheximide cs
O=C(c1cccc(C(=O)N(c2ccccn2)C2CCCCC2)c1)N(c1ccccn1)C1CCCCC1 | -26.1% | -23.5% | 9.2µM* | 42.5 | u | -5.9
Cc1occc1C(=O)N/N=C/C1=C(N2CCOCC2)C(=C\c2ccc(Cl)cc2)/CC1 | x | x | -6.6% | 13.3 | x | 24.4*
O=C(Nc1cccc(F)c1)N1CC=C(c2ccc(Cl)cc2)CC1 | i | u | -20.2%[46.1 µM] | 75.1* | -16.4% | 45.8*
COc1ccc(NC(=O)C2CCN(C(=O)c3ccc(OC)cc3)CC2)cc1 | -23.9% | -18.5% | -0.7% | 1.2 | 3.9% | 0.2
Cc1ccc2nc(-c3ccc(NC(=O)CN4C(=O)c5ccccc5C4=O)cc3)sc2c1 | i | -12.3% | u | 108.4* | u | 75.3*
Cc1cc(C(=O)NCc2nnc3n2CCN(Cc2ccc(F)cc2F)CC3)c(C)o1 | -1.6% | 1.4% | x | x | x | x
CCC(=O)Nc1ccc(NC(=O)c2c(C)nc3ccccn23)cc1 | -20.2% | -10.9% | 0.5% | 10.4 | u | -3.9
Cc1nc(NC(=O)c2ccccc2)sc1Cc1ccc2c(c1)OCO2 | i | -13.3% | u | 24.6* | -13.0% | 67.6*
O=C(N/N=C/C1=C(N2CCOCC2)C(=C\c2ccccc2)/CC1)Nc1ccccc1 | i | -10.1% | u | -4.2 | -5.2% | -1.7
Cc1ccc2nc(N3CCN(Cc4ccc(F)cc4)C3=O)c(C)cc2c1 | -7.8% | -17.8% | -7.7%[46.1 µM] | 40.9 | u | 20.0*
O=C1C2C3C=CC(C3)C2C(=O)N1c1nc2ccccc2s1 (stereo unspecified) | x | 10.5% | 4.8% | 17.7 | 12.4% | 7.9
O=S1(=O)C=CCN1CCc1ccccc1 | x | x | x | x | 1.4%[46.1 µM] | x
CCCCCCCC=CC1=CC2(C)CC1(C)C(CCCCCCC)CC2=O (stereo unspecified) | x | x | 17.0%[14.2 µM] | x | x | x
COc1cc(C2Nc3ccccc3C(=O)N2Cc2ccco2)cc(OC)c1OC (stereo unspecified) | -7.6% | -15.5% | x | x | x | x
COC(=O)C1CN(C(=O)COc2ccc(Cl)cc2C)c2ccccc2O1 (stereo unspecified) | -16.0% | -9.2% | 15.1%[46.1 µM] | 25.2 | 19.5%[46.1 µM] | 21.2
Cn1cc(C(=O)Nc2ccc3c(c2)CCC3)cn1 | -6.4% | -3.7% | u | 74.7* | u | 56.1*
C[C@@H](C(=O)NCCc1ccccc1)N1C(=O)N2CCc3c([nH]c4ccccc34)[C@@]2(C)C1=O | -10.9% | -7.6% | x | 20.6* | x | 19.2*
Cc1cc(C)c(C#N)c(SCC(=O)c2cccs2)n1 | x | x | 14.3% | 61.3* | 3.1% | 19.4*
COCCC(=O)N1CCC(Oc2ccc(C(=O)NCc3nccn3C)cc2)CC1 | i | -6.2% | 16.9% | -9.6 | 5.1% | 11.0
CCOc1ccccc1NC(=O)c1ccc(Cl)c(NC(=O)CC(c2ccccc2)c2ccccc2)c1 | -1.9% | -7.1% | 14.6µM* | 7.2 | -3.7% | -3.1
Cc1cc(NC(=NC2CC2)c2ccccc2)n(-c2ccccc2)n1 | -17.7% | -5.5% | -4.8%[46.1 µM] | -7.0 | -1.1% | -3.7
CC1CCCN(Cc2nc(Cc3ccccc3Cl)no2)C1 (stereo unspecified) | i | -9.5% | 7.0%[46.1 µM] | 37.7* | 5.7%[46.1 µM] | 22.9*
COc1cc(OC)c(N(C)S(=O)(=O)c2cccc(C(=O)NC3=NCCS3)c2)cc1Cl | -17.4% | u | u | 8.4 | -24.1% | -2.5
O=C(NNCc1ccccc1)c1ccccn1 | -14.1% | -7.0% | u | x | u | x
COc1ccccc1CCNc1ncnc2sc(C(=O)N3CCCCC3)c(C)c12 | -20.8% | -18.0% | x | x | x | x
FC(F)(F)c1cc(-c2ccco2)nc(NCc2ccccc2)n1 | x | x | -13.0% | 46.1 | -0.3% | 2.6
CCCCCn1c(=O)[nH]c2cc(C(=O)N3CCN(c4cc(Cl)ccc4C)CC3)ccc2c1=O | u | u | -3.4%[46.1 µM] | x | 1.6%[46.1 µM] | x
S=C(NC1CC1)N1CCN(C(=S)NC2CC2)CC1 | -12.2% | -1.9% | 0.3%[46.1 µM] | 7.2 | 12.6%[46.1 µM] | 28.4*
CN1c2ccc(Cl)cc2C(=O)NC1c1ccc([N+](=O)[O-])s1 (stereo unspecified) | -28.0%[7.34 µM] | -10.9%[7.34 µM] | -23.4%[46.1 µM] | 6.4 | 14.0% | -2.2
C[C@H](CO)N1C[C@H](C)[C@@H](CN(C)CC2CCCCC2)Oc2ccc(NC(=O)Cn3cnnn3)cc2C1=O | -26.1% | -7.2% | x | x | x | x

Screening data deposited in PubChem BioAssay by National Center for Advancing Translational Sciences (NCATS).
